In the library only some 2.2% were active in any assay of this set; here they are far more common.
rTrxR1 inhibitor – inhibitors of rat thioredoxin reductase 1. O89049. recombinant rTrxR1, NADPH fluorescence consumption, selenite substrate. Potency, µM (titrated, usually from 114 µM), for inactives: top-dose activity change, negative = inhibition, usual class: inhibitors. 390,000 tested, 1% active. AID 588453; further: potency means the concentration at half of the fitted maximal effect; on the % scale 0 is the no-effect control and ±100 the full control effect; nearly all actives have a fitted effect of over 65% in size
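Rat TrxR1 (90 nM in the dispensed reagent) was pre-reduced with 400 uM NADPH for 5 min at room temperature, then incubated with compound for 15 min. After 400 uM selenite was added, NADPH fluorescence (Ex 340/Em 450 nm) was followed for 8 min.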
BRCA1 expr up – activators of BRCA1 expression. MCF7-BRCA1-FFLuc reporter, luminescence, 48 h; response scale: scaled: vehicle 0%, 10 µM genistein 100%. 380,000 tested, 1.1% active. AID 624202. Potency, µM (doses to about 46.1 µM), for the others: at the top dose activation, most hits filed as activators; further: potency means the concentration at half of the fitted maximal effect; nearly all actives have a fitted effect of over 80% in size
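Cells: MCF7-BRCA1-FFLuc, 2000/well. Exposure: 48 h, 37 °C, 5% CO2. Read: luminescence, 15 min post-substrate. Controls: genistein 10 microM (maximal activation), DMSO (neutral).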
Giardia killer – kills Giardia lamblia; Giardia lamblia trophozoite viability; AID 540267; activity change, % at 7.66 µM, hits read low; 340,000 tested, 0.15% active; in the data active means activity change below about -80%; inconclusive means between about -30% and that limit;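 further: parasites exposed to compound for two days anaerobically before the ATP read; on the % scale 0 is the no-effect control and ±100 the full control effect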
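Giardia trophozoites, 100 cells per well, were exposed to compounds for 48 hrs at 37 deg C under anaerobic conditions; viability was then read as ATP content by bioluminescence after 15-30 min at room temperature.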
TrxR1 substrate – substrates of rat thioredoxin reductase 1 | 390,000 tested, 0.01% active | O89049 | AID 588456 | Potency, µM (top dose mostly 114 µM), for inactives: top-dose activity change, negative = substrate turnover | purified TrxR1 substrate turnover, NADPH consumption readout; further: potency means the concentration at half of the fitted maximal effect; on the % scale 0 is the no-effect control and ±100 the full control effect; nearly all actives have a fitted effect of over 50% in size
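Rat TrxR1, dispensed at 90 nM, was prereduced with 400 uM NADPH (final) for 5 min at ~22 deg C, then incubated with compound 15 min before 400 uM selenite. A first-read NADPH fluorescence drop versus no-compound background flagged substrates.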
IL2 activator – activates IL-2 in a cell-based reporter assay; IL-2 activation reporter assay, cell-based qHTS; stimulated with anti-CD3/CD4/CD28 beads; in transgenic mouse T cells; activation, % (series mostly up to about 46 µM); 360,000 tested, 0.065% active; in the data active means activation above about 50%; inconclusive means mostly about 30% to 49%; further: 0% is about no effect
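Unstimulated transgenic mouse T cells; 60-min compound exposure; bead-based TCR/CD4/CD28 stimulation; 18 h culture, 37 degrees C; dual fluorescence (EGFP, DsRed) plate cytometry.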
IDH1 R132H inh – human IDH1 R132H inhibition. O75874. IDH1-R132H enzyme, NADPH consumption, diaphorase/resazurin fluorescence. Potency, µM (top dose mostly 76.6 µM), without a hit: at the top dose activity change, negative = inhibition, actives largely listed as inhibitors. 390,000 tested, 0.093% active. AID 602179; further: potency means the concentration at half of the fitted maximal effect; on the % scale 0 is the no-effect control and ±100 the full control effect; nearly all actives have a fitted effect of over 65% in size
Target sequence (O75874 whole entry R132H, stated change not applied): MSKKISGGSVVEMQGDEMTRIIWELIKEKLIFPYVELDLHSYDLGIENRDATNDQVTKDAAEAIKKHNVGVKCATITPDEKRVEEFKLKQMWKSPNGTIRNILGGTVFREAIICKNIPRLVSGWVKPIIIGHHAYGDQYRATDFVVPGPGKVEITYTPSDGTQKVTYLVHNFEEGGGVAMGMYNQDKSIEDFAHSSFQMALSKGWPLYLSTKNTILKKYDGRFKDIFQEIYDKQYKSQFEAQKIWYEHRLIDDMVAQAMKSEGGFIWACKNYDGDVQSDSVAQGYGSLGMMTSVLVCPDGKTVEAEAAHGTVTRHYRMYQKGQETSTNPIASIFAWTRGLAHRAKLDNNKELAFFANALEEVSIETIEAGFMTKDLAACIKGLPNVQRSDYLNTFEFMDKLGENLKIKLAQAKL
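IDH1-R132H (0.5 ug/mL) preincubated 30 min with compound, then NADPH (0.016 mM) and alpha-KG (2 mM) added; 80 min at RT, pH 7.5. Remaining NADPH coupled via diaphorase/resazurin to fluorescence (540/590 nm); concentration-response curves normalized to no-enzyme control.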
Starred values were filed as active, the others as inactive; [ ] = dose if it differs, or a comment. Unless noted, the call rests on the fitted dose curve; in most records, active means well fitted curve in the direction sought with a large enough effect; inconclusive means small, poorly fitted or top-dose-only effect, or another doubt; inactive means no such curve, though single readings can be large; an effect the other way counts as inactive or inconclusive.

CCCOc1ccc(C(=O)Nc2ccccc2[N+](=O)[O-])cc1 was read as rTrxR1 inhibitor 12%, BRCA1 expr up 3.2µM*, Giardia killer -12, TrxR1 substrate 2%, IL2 activator 2 and IDH1 R132H inh 17%.
Screening O=C(OCc1nc(-c2ccccc2)oc1COC(=O)c1ccco1)c1ccco1 returned rTrxR1 inhibitor 3.2µM*, BRCA1 expr up 2%, Giardia killer -6, TrxR1 substrate 5%, IL2 activator -1 and IDH1 R132H inh 2%.
For Cc1ccc(-c2cc3c(nn2)-c2ccccc2C3=O)cc1 the results were rTrxR1 inhibitor 40%, BRCA1 expr up -88%, Giardia killer -97*, TrxR1 substrate 5%, IL2 activator 1 and IDH1 R132H inh 17%.
CC(=O)Oc1cccc(N2C(=O)C3C4C=CC(C4=C(C)C)C3C2=O)c1 (stereo not given) was read as rTrxR1 inhibitor 40µM*, BRCA1 expr up 34%, Giardia killer -11, TrxR1 substrate 1%, IL2 activator -2 and IDH1 R132H inh -1%.
`O=c1c2c3c(sc2nc2n1CCCCC2)CCCC3` gave rTrxR1 inhibitor -14%, BRCA1 expr up 4.5µM*, Giardia killer 6, TrxR1 substrate -5%, IL2 activator -1 and IDH1 R132H inh 3%.
Screening CCc1ccc2occ(CC(=O)Nc3c(C(=O)Nc4ccc(Cl)cc4)oc4ccccc34)c2c1 returned rTrxR1 inhibitor 20%, TrxR1 substrate 13% and IDH1 R132H inh 12%.
For Cc1ccc2nc(COc3ccccc3NC(=O)c3ccccc3F)cc(=O)n2c1 the results were rTrxR1 inhibitor 4%[57.1 µM], TrxR1 substrate 4%[57.1 µM] and IDH1 R132H inh 10%.
`N#Cc1c2c(c(Cl)n3c1nc1ccccc13)CCCC2` gave rTrxR1 inhibitor 3.5µM*, BRCA1 expr up -1% and TrxR1 substrate 2%.
Screening O=c1cc(-c2ccc(O)cc2)oc2cc(O)cc(O)c12 returned rTrxR1 inhibitor 3%[57.1 µM], BRCA1 expr up 22µM*, Giardia killer 29, TrxR1 substrate 2%[57.1 µM], IL2 activator -1 and IDH1 R132H inh -14%.
For Cc1ccc(C2C=C(c3ccc(Cl)cc3)Nc3nc(NC(=O)c4ccco4)nn32)cc1 (stereo not given) the results were rTrxR1 inhibitor 40µM*, TrxR1 substrate 9% and IDH1 R132H inh 12%.
COc1ccc2sc3ccccc3c(=O)c2c1 was read as rTrxR1 inhibitor 0%, BRCA1 expr up 5.6µM*, Giardia killer -2, TrxR1 substrate 7%, IL2 activator -1 and IDH1 R132H inh -1%.
COc1cc2c(NC3CCN(C)CC3)nc(N3CCCN(C)CC3)nc2cc1OCCCN1CCCC1 was read as rTrxR1 inhibitor 50µM*, BRCA1 expr up -15% and TrxR1 substrate 50%.
For CCOc1ccccc1OCC(=O)NCc1ccco1 the results were rTrxR1 inhibitor 28µM*, BRCA1 expr up 17%, Giardia killer 23, TrxR1 substrate 7%, IL2 activator 2 and IDH1 R132H inh 4%.
Screening CCN1CCc2nc3sc(C(=O)c4ccccc4)c(N)c3cc2C1 returned rTrxR1 inhibitor 23%, TrxR1 substrate 0% and IDH1 R132H inh 11%.
For CCc1ccc(S(=O)(=O)c2cn(Cc3ccccc3)c3cc(F)c(F)cc3c2=O)cc1 the results were rTrxR1 inhibitor 14%, TrxR1 substrate -1% and IDH1 R132H inh -7%.
Screening Cc1ccc(Oc2ccc(NC(=O)c3ccco3)cc2)cc1 returned rTrxR1 inhibitor 7%, BRCA1 expr up 11µM*, Giardia killer -11, TrxR1 substrate -1%, IL2 activator 2 and IDH1 R132H inh 7%.
For CN1C2=CC=CC=CC2=[N+](C)C12C([N+](=O)[O-])=CC(=[N+]([O-])[O-])C=C2[N+](=O)[O-] (stereo not given) the results were rTrxR1 inhibitor 1%[57.1 µM], BRCA1 expr up -24%, Giardia killer -94*, TrxR1 substrate 3%[57.1 µM], IL2 activator -7 and IDH1 R132H inh 12%.
O=C(NC1CCCC1)C(c1ccc(F)cc1)N(C(=O)c1csnn1)c1ccccc1 (stereo not given) was read as rTrxR1 inhibitor 19%[57.1 µM], BRCA1 expr up -2%, Giardia killer -15, TrxR1 substrate -17%[57.1 µM], IL2 activator 0 and IDH1 R132H inh -5%.
`O=C(Cc1ccc2ccccc2c1)NO` gave rTrxR1 inhibitor 4%, BRCA1 expr up 0% and TrxR1 substrate 7%.
Screening Cc1cnc(C(=O)OCC(=O)Nc2sc3c(c2C#N)CCC3)cn1 returned rTrxR1 inhibitor -30%, BRCA1 expr up -13%, Giardia killer 18, TrxR1 substrate -11%, IL2 activator -4 and IDH1 R132H inh 4%.
Screening COc1ccc(OC)c(CNC(=O)CN(c2ccc(C)cc2)S(=O)(=O)N(C)C)c1 returned rTrxR1 inhibitor 18%, BRCA1 expr up -3%, TrxR1 substrate 6% and IDH1 R132H inh 4%.
`Cc1ccccc1Nc1nc(N)nc(COC(=O)c2ccc(O)cc2)n1` gave rTrxR1 inhibitor -3%, BRCA1 expr up -18%, Giardia killer -4, TrxR1 substrate -5%, IL2 activator 0 and IDH1 R132H inh 2%.
COc1ccc(C)cc1NS(=O)(=O)c1ccc2[nH]c(=O)c(=O)[nH]c2c1 was read as rTrxR1 inhibitor -2%, TrxR1 substrate -7% and IDH1 R132H inh -1%.
`O=C(Cc1ccc(Br)cc1)NO` gave rTrxR1 inhibitor 8%, BRCA1 expr up 0% and TrxR1 substrate 5%.
For CCOC(=O)Cn1c(=O)c(-c2cc(Br)ccc2N)nc2ccccc21 the results were rTrxR1 inhibitor 7%, BRCA1 expr up -24%, Giardia killer -26, TrxR1 substrate -2%, IL2 activator 152* and IDH1 R132H inh 0%.
`CN1CCC(=O)N(C(CSc2ccc(Br)cc2)c2ccccc2)CC1` (stereo not given) gave rTrxR1 inhibitor -16%, Giardia killer 0 and TrxR1 substrate -4%.
`CN(Cc1ccon1)C(=O)CC1C(=O)NCCN1Cc1cccc(F)c1F` (stereo not given) gave rTrxR1 inhibitor inconclusive, BRCA1 expr up 24%, Giardia killer -1, TrxR1 substrate 1%, IL2 activator -2 and IDH1 R132H inh 2%.

Compound activity: PubChem, National Center for Advancing Translational Sciences (NCATS)
